Assay [1] is described as follows: binders of probe aFSTL3 on microarray, primary screen, stem cell growth factor project, biochemical, small-molecule microarray, fluorescence 635/667 (AID 1064).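 Further: measures binding of the biotinylated anti-FSTL3 antibody to printed compounds.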 Particulars: higher = more signal.
Assay [2] in a line: binders from COS7 lysate, DM2A8 probe, primary screen, torsin A project, cell lysate, small-molecule microarray, fluorescence 635/667 (AID 1065). Particulars: higher = more signal, COS7 lysate expressing mutant human TOR1A.
The nature of assay [3]: binders of probe aFGF2 on microarray, primary screen, stem cell growth factor project, biochemical, small-molecule microarray, fluorescence 635/667 (AID 1067).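 Further: measures binding of biotinylated aFGF2 protein to printed compounds on slides; z-score merges feature fluorescence and signal-to-noise across triplicate slides.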 Conditions: higher = more signal.
The nature of assay [4]: binders of probe aFGF10 on microarray, primary screen, stem cell growth factor project, biochemical, small-molecule microarray, fluorescence 635/667 (AID 1071).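 Further: score merges 667 nm spot intensity and signal to noise from triplicate slides.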 Particulars: higher = more signal.
The target in assay [5] is Neurogenic locus notch homolog protein 2 (Homo sapiens) (UniProt Q04721). The experiment in a line: Notch2 binders on small-molecule microarrays, primary screen, biochemical, small-molecule microarray, 635 nm fluorescence, stem cell growth factors (AID 1073). Particulars: Notch2 binding, higher = more signal.
Assay [6] concerns the target Pro-neuregulin-1, membrane-bound isoform (Homo sapiens) (UniProt Q02297). As to the kind of experiment: NRG1 binders on small-molecule microarrays, primary screen, psychiatric disease protein project, biochemical, small-molecule microarray, fluorescence 635/667 (AID 1075).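 Further: score combines 667 nm spot fluorescence with signal to noise.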 Particulars: NRG1 binding, 635 nm fluorescence, higher = more signal.
Assay [7] deals with Neuregulin-1 EGF-like domain. As to the kind of experiment: binders of neuregulin-1 EGF-like domain, primary screen, biochemical, small-molecule microarray, 635 nm fluorescence (AID 1081).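 Further: binding of the protein to compounds printed on small-molecule microarray slides.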 Conditions: small-molecule microarray binding, higher = more signal.
Assay [8] can be described thus: FRG1 promoter luciferase signal modulators, primary screen, FRG1 inhibition for FSHD, cell-based, C2C12 myotubes, firefly/Renilla luciferase, luminescence (AID 1084). Particulars: higher = more signal, called active from +8 up or from −8 down.
Assay [9] can be described thus: binders of probe aFST on microarray, primary screen, stem cell growth factor project, biochemical, small-molecule microarray, fluorescence 635/667 (AID 1086).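 Further: score merges 667 nm fluorescence with signal-to-noise of each printed compound spot.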 Particulars: higher = more signal.
Assay [10] in a line: binders of probe aHhip on microarray, primary screen, stem cell growth factor project, biochemical, small-molecule microarray, fluorescence 635/667 (AID 1087).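 Further: score merges spot fluorescence at 667nm with spot signal to noise ratio.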 Conditions: higher = more signal.
Assay [11] concerns PRMT1 (protein arginine N-methyltransferase 1). The experiment in a line: PRMT1 binders on small-molecule microarrays, primary screen, biochemical, small-molecule microarray, 635 nm fluorescence (AID 1088).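 Further: binding of Prmt1 protein to compounds spotted on small-molecule microarray slides.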 Particulars: small-molecule microarray binding, higher = more signal.
The nature of assay [12]: yeast growth modulation, basal conditions, primary screen, YJM789 clinical isolate, OD600, 24 h (AID 1089).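 Further: growth of clinical yeast isolate S. cerevisiae YJM 789 seeded 1000 cells per well; test concentration not given here.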 Conditions: S. cerevisiae YJM789 growth, higher = more signal, called active from +8 up or from −8 down.
A short description of assay [13]: fission yeast growth modulation, primary screen, strain 972, OD600, 24 h, no modulator (AID 1090).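 Further: basal condition with compound alone and no growth modifier present; test concentration not given here.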 Conditions: S. pombe 972 growth, higher = more signal, called active from +8 up or from −8 down.
The nature of assay [14]: S. cerevisiae growth modulation with rapamycin, primary screen, strain BY4716, OD600, 96 h (AID 1091). Further: test concentration not given here. Particulars: higher = more signal, called active from +8 up or from −8 down.
The target in assay [15] is Torsin-1A-interacting protein 2 (Homo sapiens) (UniProt Q8NFQ8). As to the kind of experiment: LULL1 binders on small-molecule microarray, primary screen, cell lysate, human LULL1 lysate, 635/667 nm fluorescence (AID 1092).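 Further: probe is lysate of COS7 cells overexpressing human LULL1; score merges per-feature 667 nm fluorescence with signal-to-noise.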 Conditions: hLULL1 lysate binding, 635 nm fluorescence, higher = more signal.
Chain of Torsin-1A-interacting protein 2 (Homo sapiens) (Q8NFQ8 whole entry, looked up): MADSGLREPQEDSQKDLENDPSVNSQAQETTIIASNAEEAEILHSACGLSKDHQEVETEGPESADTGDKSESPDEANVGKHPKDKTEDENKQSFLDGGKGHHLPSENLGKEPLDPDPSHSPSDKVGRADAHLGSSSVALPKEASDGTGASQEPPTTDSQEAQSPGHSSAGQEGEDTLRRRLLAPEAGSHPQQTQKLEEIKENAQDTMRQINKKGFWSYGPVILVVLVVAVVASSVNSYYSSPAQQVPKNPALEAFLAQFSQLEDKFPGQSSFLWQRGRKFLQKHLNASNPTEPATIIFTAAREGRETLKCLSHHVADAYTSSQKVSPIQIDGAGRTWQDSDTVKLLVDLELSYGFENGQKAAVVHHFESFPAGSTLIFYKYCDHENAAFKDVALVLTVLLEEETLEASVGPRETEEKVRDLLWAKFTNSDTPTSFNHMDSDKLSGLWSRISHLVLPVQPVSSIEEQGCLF
Assay [16] in a line: E. coli growth modulation, two-sided OD650, primary screen, E. coli filamentation project, strain DRC41, 24 h (AID 1093).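 Further: MC1000 strain lacking acrAB efflux and sulA so SOS filamentation is blocked; test concentration not given here.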 Conditions: OD650, 24 h, higher = more signal, called active from +8 up or from −8 down.
Assay [17] is described as follows: small-molecule microarray binders of probe aLefty2, primary screen, biochemical, biotinylated probe, 635/667 nm fluorescence (AID 1094).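 Further: score merges spot fluorescence near 667 nm with spot signal-to-noise ratio.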 Conditions: higher = more signal.
Assay [18] concerns Noggin (protein binding on small-molecule microarray). As to the kind of experiment: Noggin binders on small-molecule microarray, primary screen, biochemical, 635/667 nm fluorescence (AID 1095).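 Further: score merges 667 nm feature fluorescence with signal to noise over triplicate slides.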 Conditions: 635 nm fluorescence, higher = more signal.
Assay [19] addresses Neurogenic locus notch homolog protein 3 (Homo sapiens) (UniProt Q9UM47). The experiment in a line: NOTCH3 binders on small-molecule microarray, primary screen, biochemical, 635/667 nm fluorescence (AID 1096). Particulars: NOTCH3 binding, 635 nm fluorescence, higher = more signal.
Assay [20] is described as follows: small-molecule microarray binders of probe aEGFR, primary screen, biochemical, biotinylated probe, 635/667 nm fluorescence (AID 1097).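 Further: probe is a biotinylated anti-EGFR antibody binding compounds printed on slides; score combines fluorescence near 667 nm and signal to noise of each spot.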 Particulars: higher = more signal.

The structures appear in SMILES notation. Activity calls are given as the source filed them.

Chain of Neurogenic locus notch homolog protein 3 (Homo sapiens) (Q9UM47 whole entry, looked up): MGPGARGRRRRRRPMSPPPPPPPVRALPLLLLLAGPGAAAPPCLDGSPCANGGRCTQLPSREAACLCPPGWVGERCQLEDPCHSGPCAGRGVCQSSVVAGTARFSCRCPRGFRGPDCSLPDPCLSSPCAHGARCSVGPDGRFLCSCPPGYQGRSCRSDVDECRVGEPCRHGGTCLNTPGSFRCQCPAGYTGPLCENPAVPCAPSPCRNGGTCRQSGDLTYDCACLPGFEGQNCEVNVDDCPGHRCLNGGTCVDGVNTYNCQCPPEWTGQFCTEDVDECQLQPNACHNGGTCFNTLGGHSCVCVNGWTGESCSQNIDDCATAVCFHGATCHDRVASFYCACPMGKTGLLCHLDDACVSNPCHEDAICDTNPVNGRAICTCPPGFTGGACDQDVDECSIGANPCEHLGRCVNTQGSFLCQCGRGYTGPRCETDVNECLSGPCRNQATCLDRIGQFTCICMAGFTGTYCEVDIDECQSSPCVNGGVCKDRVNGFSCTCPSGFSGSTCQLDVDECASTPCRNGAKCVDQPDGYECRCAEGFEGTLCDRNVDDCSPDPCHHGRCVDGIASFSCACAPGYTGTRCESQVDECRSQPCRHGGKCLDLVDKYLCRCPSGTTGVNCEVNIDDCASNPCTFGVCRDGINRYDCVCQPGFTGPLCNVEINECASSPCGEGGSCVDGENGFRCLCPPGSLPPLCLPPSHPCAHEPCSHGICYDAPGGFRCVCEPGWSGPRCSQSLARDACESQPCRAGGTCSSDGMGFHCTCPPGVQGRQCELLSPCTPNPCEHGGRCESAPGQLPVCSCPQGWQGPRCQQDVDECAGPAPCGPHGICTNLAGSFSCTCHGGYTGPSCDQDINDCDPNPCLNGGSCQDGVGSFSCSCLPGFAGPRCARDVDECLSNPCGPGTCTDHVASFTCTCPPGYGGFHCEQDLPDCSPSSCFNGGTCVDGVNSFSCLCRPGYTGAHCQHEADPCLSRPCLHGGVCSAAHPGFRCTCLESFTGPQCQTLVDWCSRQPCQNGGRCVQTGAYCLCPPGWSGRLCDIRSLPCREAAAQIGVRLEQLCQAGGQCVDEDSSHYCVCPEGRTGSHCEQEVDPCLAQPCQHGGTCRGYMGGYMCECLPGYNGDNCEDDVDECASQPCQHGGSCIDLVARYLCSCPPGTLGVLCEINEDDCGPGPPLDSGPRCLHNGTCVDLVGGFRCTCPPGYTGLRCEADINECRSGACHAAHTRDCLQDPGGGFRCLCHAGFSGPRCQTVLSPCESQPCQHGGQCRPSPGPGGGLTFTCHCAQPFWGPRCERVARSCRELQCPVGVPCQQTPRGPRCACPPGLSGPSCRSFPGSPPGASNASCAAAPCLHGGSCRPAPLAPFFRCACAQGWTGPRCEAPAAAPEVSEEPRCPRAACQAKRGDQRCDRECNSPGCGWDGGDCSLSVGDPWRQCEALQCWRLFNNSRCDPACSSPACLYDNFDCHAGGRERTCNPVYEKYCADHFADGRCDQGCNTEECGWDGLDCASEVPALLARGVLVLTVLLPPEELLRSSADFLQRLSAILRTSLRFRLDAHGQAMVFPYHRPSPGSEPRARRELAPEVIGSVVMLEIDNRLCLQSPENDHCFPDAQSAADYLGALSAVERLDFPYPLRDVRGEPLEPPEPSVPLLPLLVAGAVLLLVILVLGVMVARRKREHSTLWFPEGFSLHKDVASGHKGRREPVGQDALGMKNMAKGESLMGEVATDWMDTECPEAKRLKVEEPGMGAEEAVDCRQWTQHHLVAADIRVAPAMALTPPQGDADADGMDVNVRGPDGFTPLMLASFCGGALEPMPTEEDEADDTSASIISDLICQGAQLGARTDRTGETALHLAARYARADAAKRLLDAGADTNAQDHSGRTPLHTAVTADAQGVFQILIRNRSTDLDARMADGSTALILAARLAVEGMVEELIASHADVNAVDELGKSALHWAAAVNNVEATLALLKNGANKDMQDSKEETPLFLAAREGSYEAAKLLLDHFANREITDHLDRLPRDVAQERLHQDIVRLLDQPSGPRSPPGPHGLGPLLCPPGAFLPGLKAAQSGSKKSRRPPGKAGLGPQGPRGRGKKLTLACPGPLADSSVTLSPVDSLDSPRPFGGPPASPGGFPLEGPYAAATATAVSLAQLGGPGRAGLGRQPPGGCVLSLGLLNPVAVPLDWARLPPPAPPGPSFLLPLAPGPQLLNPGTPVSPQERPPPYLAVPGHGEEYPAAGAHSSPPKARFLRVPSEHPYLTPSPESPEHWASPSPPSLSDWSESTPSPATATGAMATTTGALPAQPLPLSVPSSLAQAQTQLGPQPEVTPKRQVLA
Chain of Pro-neuregulin-1, membrane-bound isoform (Homo sapiens) (Q02297 whole entry, looked up, the tested form may be a part, canonical isoform): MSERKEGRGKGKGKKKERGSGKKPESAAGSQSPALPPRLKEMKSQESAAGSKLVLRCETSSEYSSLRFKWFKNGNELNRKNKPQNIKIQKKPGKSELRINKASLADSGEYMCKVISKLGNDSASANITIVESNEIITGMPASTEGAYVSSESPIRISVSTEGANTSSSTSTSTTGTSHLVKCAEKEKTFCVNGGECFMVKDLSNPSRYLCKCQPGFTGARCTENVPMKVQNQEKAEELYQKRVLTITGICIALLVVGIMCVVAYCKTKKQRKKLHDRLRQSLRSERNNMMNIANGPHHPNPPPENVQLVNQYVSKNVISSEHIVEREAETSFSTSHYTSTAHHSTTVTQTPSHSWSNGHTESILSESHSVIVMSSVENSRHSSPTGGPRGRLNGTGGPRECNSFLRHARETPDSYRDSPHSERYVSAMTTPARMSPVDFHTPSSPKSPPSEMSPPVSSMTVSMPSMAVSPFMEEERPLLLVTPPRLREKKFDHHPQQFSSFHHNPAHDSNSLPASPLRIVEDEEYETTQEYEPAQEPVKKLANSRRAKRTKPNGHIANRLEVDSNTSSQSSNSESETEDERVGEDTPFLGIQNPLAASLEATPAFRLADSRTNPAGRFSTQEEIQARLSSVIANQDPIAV

Regarding `CCCC#C[Si](O[C@H](CC)c1cn([C@H](C)c2ccccc2)nn1)(C(C)C)C(C)C`, the composite z-score in assay [1] is -0.4; in assay [2], 1.31; in assay [3], -0.0407; in assay [4] it was 0.468; in assay [5] it was 0.97; in [6], 0.0607. The composite z-score was 0.181 in assay [7]; 0.593 in assay [9]; -0.407 in assay [10]; 0.817 in assay [11]; 1.05 in [15]; 0.0539 in assay [17]. Besides, the composite z-score in assay [18] was 0.316; in [19], 0.579; in assay [20] it was 0.359. The z-score is 0.337 (inactive) in [8]; -0.764 (inactive) in assay [12]; -10.2 (active) in assay [13]; -3.25 (inactive) in [14]; 2.37 (inactive) in [16].

As to `O=c1cccc(-c2ccc([N+](=O)[O-])cc2)o1`, the composite z-score in assay [1] is -0.164; in assay [2] it was -0.0642; in [3], 0.0008; in assay [4], 0.287; in [5], 0.698; in assay [6], -0.283. In addition, the composite z-score was 0.348 in assay [7]; -0.192 in [9]; -0.0263 in assay [10]; 1.03 in assay [11]; 0.706 in assay [15]; -0.139 in [17]. Moreover, the figures for the composite z-score in assay [18], in [19] and in assay [20] were 1.17, 0.375 and -0.0644, respectively. Also, the z-score was -0.0029 (inactive) in [8]; -0.778 (inactive) in assay [12]; 1.25 (inactive) in [13]; -0.495 (inactive) in [14]; 0.188 (inactive) in assay [16].

Regarding `O[C@@H](Cc1ccccc1)[C@@H](/C=C/C1CC1)N(CC#Cc1ccccc1)Cc1ccccc1Br`, the composite z-score in assay [1] was 1.53; in assay [2] it was -0.614; in assay [3], -0.157; in [4] it was -0.763; in assay [5], -0.836; in assay [6] it was -0.0422. Further, the composite z-score was -0.0401 in assay [7]; -0.221 in assay [9]; -0.19 in assay [10]; -0.0917 in assay [11]; 0.461 in [15]; 0.0166 in assay [17]. Besides, the results for the composite z-score in assay [18], in assay [19] and in [20] were -1.33, -0.817 and -0.339, respectively. For the same compound, the z-score in [8] is -0.507 (inactive); in assay [12], 0.298 (inactive); in assay [13] it was 0.398 (inactive); in [14], 1.43 (inactive); in assay [16] it was 0.247 (inactive).

Consider `O=C(NCc1ccc(F)cc1)[C@H]1C[C@H]2C(=O)NCC(=O)N2[C@H]1c1ccc(O)cc1`, for which the composite z-score was 0.505 in [1]; 0.6 in assay [2]; -0.0224 in assay [3]; -0.162 in assay [4]; -0.336 in [5]; 0.964 in assay [6]. Also, the composite z-score in assay [7] stood at 1.3; in assay [9], 0.101; in assay [10] it was 0.12; in assay [11], 1.55; in assay [15], 1.22; in [17], 0.372. Also, the composite z-score is 1.35 in [18], 0.0831 in assay [19] and -0.334 in assay [20]. Also, the z-score in assay [8] is -0.428 (inactive); in [12] it was 1.29 (inactive); in assay [13], 1.01 (inactive); in assay [14] it was 1.56 (inactive); in assay [16], 0.816 (inactive).

For the compound `COc1ccc(CCNC(=O)[C@@]2(Cc3ccccc3I)c3ccccc3C(=O)N(C3CCCCC3)[C@H]2c2ccc(CO)cc2)cc1`, the composite z-score was -0.0515 in assay [1]; -0.256 in [2]; -0.079 in assay [3]; -0.0337 in assay [4]; 0.281 in [5]; 0.56 in [6]. In addition, the composite z-score is 0.897 in assay [7]; 0.384 in assay [9]; -0.0645 in assay [10]; 1.36 in assay [11]; 2.3 in assay [15]; -0.0176 in assay [17]. Also, the composite z-score in assay [18] was -0.275; in assay [19], 0.566; in assay [20] it was -0.115. For the same compound, the z-score was -4.25 (inactive) in [8]; -2.01 (inactive) in assay [12]; -1.81 (inactive) in assay [13]; -0.742 (inactive) in assay [14]; -1.41 (inactive) in [16].

Source of the values: PubChem BioAssay.
